This experiment deals with Lactobacillus gasseri. Put plainly: growth AUC relative to DMSO control (median of replicates) (fraction); higher = more growth (less inhibition), active = hit call of the paper. The conditions noted are these: 20 µM; 24 h. In outline: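 Area under the growth curve was normalised to the plate median of solvent-only wells, except on the industrial chemical plate, where row and column medians were used. Curves came from gut bacterial monocultures grown anaerobically at 37 °C in mGAM with 20 µM compound (1% DMSO), starting at OD600 0.05 and read at OD600 every hour for 24 h. The minimum OD of each curve was set to 0, and values are medians of three biological replicates grown on separate days.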
`O=C(O)C1(O)c2ccccc2-c2ccc(Cl)cc21` (stereo unspecified): the “growth AUC” value was 1.05 (inactive).

For the molecule `O=C(O)C(F)(F)C(F)(F)C(F)(F)C(F)(F)C(F)(F)C(F)(F)C(F)(F)F`, the “growth AUC” value is 1.01 (inactive).

With `COP(=O)(OC)OC=C(Cl)Cl`, the “growth AUC” value is 0.912 (inactive).

On to `CCCN(CC)CC1COC2(CCC(C(C)(C)C)CC2)O1` (stereo unspecified), for which the “growth AUC” value is 1.04 (inactive).

Consider `CCOP(=O)(SC(C)CC)N1CCSC1=O` (stereo unspecified), for which the “growth AUC” value was 0.997 (inactive).

As for `O=NN(CCO)CCO`, the “growth AUC” value is 0.976 (inactive).

As for `CSc1nc(N=[N+]=[N-])nc(NC(C)C)n1`, the “growth AUC” value was 1.15 (inactive).

As for `COP(=O)(OC)Oc1ccc(S(C)=O)c(C)c1` (stereo unspecified), the “growth AUC” value is 1.13 (inactive).

`O=C(Nc1ccccc1)N(Cc1ccc(Cl)cc1)C1CCCC1`: the “growth AUC” value is 1.01 (inactive).

With `CC(C)OC(=O)C(C(=O)OC(C)C)=C1SCCS1`, the “growth AUC” value is 0.977 (inactive).

Consider `CCC(C)[C@H]1O[C@]2(C=C[C@@H]1C)C[C@@H]1C[C@@H](C/C=C(\C)[C@@H](O[C@H]3C[C@H](OC)[C@@H](O[C@H]4C[C@H](OC)[C@@H](O)[C@H](C)O4)[C@H](C)O3)[C@@H](C)/C=C/C=C3\CO[C@@H]4[C@H](O)C(C)=C[C@@H](C(=O)O1)[C@]34O)O2.CO[C@H]1C[C@H](O[C@H]2[C@H](C)O[C@@H](O[C@@H]3/C(C)=C/C[C@@H]4C[C@@H](C[C@]5(C=C[C@H](C)[C@@H](C(C)C)O5)O4)OC(=O)[C@@H]4C=C(C)[C@@H](O)[C@H]5OC/C(=C\C=C\[C@@H]3C)[C@]54O)C[C@@H]2OC)O[C@@H](C)[C@@H]1O` (stereo partly specified), for which the “growth AUC” value was 0.808 (inactive).

Values taken from the supplement of paper PMC12669032.
